Consider ten compounds from PubChem BioAssay (EPA / NIEHS).

Records with an inconclusive call do not appear. The source made the active and inactive calls. The calls were made as follows, unless noted: active = hit-call score of the fitted dose curve at least 0.9, where 1 is the maximum; inactive = score below 0.9.

The test system of one assay is TTR (gene 7276). Description: CCTE_GLTED_hTTR_0.125uM: CCTE's human Transthyretin (hTTR) Inhibition Assay, with 0.125uM TTR, Great Lakes Toxicology and Ecology Division (GLTED) Lab (AID 2284431).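 Also: hits lower the fluorescence signal relative to DMSO baseline.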 As to the method:
CCTE_GLTED_hTTR is a cell-free, single-readout assay designed to test the chemicals' ability to displace T4 from the human transthyretin (TTR) protein. TTR (at 0.125uM or 0.5uM) is incubated in presence of test chemical for 2 hours during which disrupting chemicals displace ANSA from the TTR protein. Results read fluorescence at 380 excitation and 475 emission.CCTE_GLTED_hTTR_0.125uM is the assay component measured from the CCTE_GLTED_hTTR assay. It is designed to make measurements of fluorescent polarization, using a form of binding reporter, as detected with Fluorescence signals by Fluorescence technology.Data from the assay component CCTE_GLTED_hTTR_0.125uM was analyzed at the assay endpoint CCTE_GLTED_hTTR_0.125uM in the positive analysis fitting direction relative to DMSO as the negative control and baseline of activity. Using a type of binding reporter, loss-of-signal activity can be used to understand a chemical's ability to displace T4 from transthyretin. To generalize the intended target to other relatable targets, this assay endpoint is annotated to the 'transporter' intended target family, where the subfamily is 'hormone carrier protein'.
Human transthyretin (TTR) assay, developed at Great Lakes Toxicology and Ecology Division (GLTED) within the EPA's Center for Computational Toxicology and Exposure (CCTE), is designed to test the chemicals' ability to displace T4 from the TTR protein. TTR (0.125uM) is incubated in presence of test chemical for 2 hours during which disrupting chemicals displace ANSA from the TTR protein. Results read fluorescence at 380 excitation and 475 emission.

Assay [1] can be described thus: CCTE_Deisenroth_DEVTOX-GLR_Endo_CellCount: Viability Assessment in CCTE's DevTox GLR-Endo Assay, Deisenroth Lab (AID 2284420). The method in brief: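 RUES2-GLR human pluripotent cells seeded 24 h, then differentiated 48 h with two chemical exposures at 24 h intervals (10-point, 1 nM - 200 uM). Fixed, nuclear-stained, imaged; nuclei counts give % change in cell count versus 0.2% DMSO.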

Assay [2] has as its system SRY-box transcription factor 17 (SOX17) Protein Expression, Deisenroth Lab, SOX17 (gene 64321). Description: CCTE_Deisenroth_DEVTOX-GLR_Pluri_SOX17: CCTE's DevTox GLR-Pluri Assay Evaluation of SRY-box transcription factor 17 (SOX17) Protein Expression, Deisenroth Lab (AID 2284427; active = hit-call score of the fitted dose curve at least 0.9, where 1 is the maximum). The method in brief:
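RUES2-GLR human pluripotent cells were seeded 24 h, then differentiated 48 h in defined media with two chemical exposures 24 h apart (10-point series, 1 nM - 200 uM). Fixed, nuclear-stained cells were imaged; %SOX17+ cells minus 0.2% DMSO control reported.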

The test system of assay [3] is SRY-box transcription factor 2 (SOX2) Protein Expression, Deisenroth Lab, SOX2 (gene 6657). Description: CCTE_Deisenroth_DEVTOX-GLR_Pluri_SOX2: CCTE's DevTox GLR-Pluri Assay Evaluation of SRY-box transcription factor 2 (SOX2) Protein Expression, Deisenroth Lab (AID 2284428). The method in brief: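 Human pluripotent RUES2-GLR cells were seeded 24 h, then differentiated 48 h in defined media with two chemical doses at 24-h intervals (10-point, 1 nM–200 uM). Nuclear-stained cells were imaged; SOX2+ cells/cell count gave percent change versus 0.2% DMSO control.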

Assay [4] has as its system Brachyury (BRA) Protein Expression, Deisenroth Lab, TBXT (gene 6862). Description: CCTE_Deisenroth_DEVTOX-GLR_Pluri_BRA: CCTE's DevTox GLR-Pluri Assay Evaluation of Brachyury (BRA) Protein Expression, Deisenroth Lab (AID 2284429; active = hit-call score of the fitted dose curve at least 0.9, where 1 is the maximum). The method in brief:
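Human pluripotent RUES2-GLR cells, seeded 24 h, were differentiated 48 h in defined media with two chemical doses at 24-h intervals (10-point, 1 nM - 200 uM). Readout: percent BRA+ cells by fluorescent reporter imaging, minus 0.2% DMSO control.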

A short description of assay [5]: CCTE_Deisenroth_DEVTOX-GLR_Pluri_CellCount: Viability Assessment in CCTE's DevTox GLR-Pluri Assay Evaluation of Total Cell Counts, Deisenroth Lab (AID 2284430). The method in brief: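 RUES2-GLR human pluripotent cells, seeded 24 h, then differentiated 48 h with two chemical exposures 24 h apart; 10-point series 1 nM - 200 uM. Fixed, nuclear-stained, imaged (5 fields/well); nuclei count as % change vs 0.2% DMSO.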

The term AC50 denotes the concentration giving half of the maximal activity seen. As for `O=c1cc(-c2ccc(O)cc2)oc2cc(O)cc(O)c12`, the AC50 in the assay with TTR (gene 7276) is 0.035 µM (active).
With `C#C[C@]1(O)CC[C@H]2[C@@H]3CCc4cc(O)ccc4[C@H]3CC[C@@]21C`, the AC50 in the assay on TTR (gene 7276) was 2.73 µM (active).
Consider `CC(C)Cc1ccc(C(C)C(=O)O)cc1` (stereo not drawn), for which the result in assay [1], in assay [2], in assay [3], in assay [4] and in assay [5] was inactive.
Take `CCCCCCCCCOS(=O)(=O)O`: the AC50 with TTR (gene 7276) is 8.43 µM (active).
Turning to `CCCCCCCCOC(=O)c1ccc(O)cc1`, the AC50 in the assay with TTR (gene 7276) is 2.77 µM (active).
Regarding `O=S(=O)(O)c1cc(S(=O)(=O)O)c2c(N=Nc3ccccc3)c(O)ccc2c1`, the AC50 in the assay on TTR (gene 7276) was 12 µM (active).
As to `O=C(O)c1ccccc1O`, the compound was classed as inactive in assay [1], in assay [2], in assay [3], in assay [4] and in assay [5].
Turning to `CCCCCCCCCCCCOCCOS(=O)(=O)O`, the AC50 in the assay on TTR (gene 7276) was 6.09 µM (active).
Turning to `CCCCCCCCOS(=O)(=O)O`, the AC50 with TTR (gene 7276) is 10.6 µM (active).
Consider `CCCCCCOc1ccc(O)cc1`, for which, in the assay on TTR (gene 7276), the AC50 is 3.47 µM (active).
